# Results reported in PubChem BioAssay (Tox21).
# Several values for one entry are separate records, joined by “and”; a condition that tells them apart may be missing. Identical values can stand only once. Records with an inconclusive call do not appear. Entries that show only a call come without a potency. More than one record can exist for a structure, and the calls need not agree. Activity calls are given as the source filed them. Unless noted, calls follow the shape of the dose curve; as a rule, active = well fitted curve in the direction sought with a large enough effect in the repeat runs; inconclusive = weak or mixed curves; inactive = no such curve, though single readings can be large; an effect the other way counts as inactive or inconclusive.
# Experiments:
# [1] = qHTS assay to identify small molecule agonists of H2AX - cell viability counter screen (AID 1224847; calls by dose curve;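 also: wild-type CHO-K1 cells; top concentration of the series differs between compounds; nearly all actives have a fitted effect of over 30% in size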)
# Outline: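 CHO-K1 wt, 1000 cells/well, o/n 37C; cpds 15 conc, 3 h 37C, 0.76% DMSO; CellTiter-Glo, 30 min RT, luminescence.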
# [2] = qHTS assay to identify small molecule antagonists of the estrogen related receptor (ERR) signaling pathway from Tox21 library (AID 1224848); also: nearly all actives have a fitted effect of over 50% in size
# Outline: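 Tox21 10K compounds in DMSO tested for ERR pathway antagonism in NTP's ERR cell line; 18 h, 37 C exposure; ONE-Glo luminescence.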
# [3] = qHTS assay to identify small molecule agonists of the estrogen related receptor (ERR) signaling pathway from Tox21 library (AID 1224849; calls by dose curve; also: nearly all actives have a fitted effect of over 15% in size); conditions: ERR reporter cell line, ONE-Glo luciferase, 18 h
# Outline: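 Tox21 compounds tested for ERR agonism in an NTP reporter cell line: 18 h treatment at 37 C, then ONE-Glo luminescence.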
# [4] = qHTS RealTime-Glo MT Cell Viability Assay in HepG2 cells - 24 hour (AID 1224867); also: nearly all actives have a fitted effect of over 50% in size
# Outline: (§1)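 HepG2 cells were seeded at 600 cells/well together with NanoLuc luciferase and a cell-permeant prosubstrate, preincubated 5 h at 37 C/5% CO2, then pin-dosed with compounds in DMSO. Nonlytic luminescence from viable cells was read at each time point.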
# [5] = qHTS RealTime-Glo MT Cell Viability Assay in HEK293 cells - 32 hour (AID 1224868); also: nearly all actives have a fitted effect of over 50% in size; also: potency is read from the fitted curve at half-maximal effect
# Outline: (§2)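 HEK293 cells were seeded at 600 cells/well together with NanoLuc luciferase and cell-permeant prosubstrate, preincubated 5 h at 37 C/5% CO2, then given compound in DMSO by pintool. Luminescence from viable-cell prosubstrate reduction was read repeatedly over 40 h.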
# [6] = A CellTox Green Cytotoxicity Assay to monitor cytotoxicity in HEK293 cells - 0 hour (AID 1224869); also: nearly all actives have a fitted effect of over 50% in size
# Outline: (§3)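 Tox21 screen in HEK293: membrane-impermeant cyanine dye fluoresces on binding dead-cell DNA; compound pinned 5 h post-seeding, plates held at 37 C, signal read repeatedly through 40 h.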
# [7] = qHTS RealTime-Glo MT Cell Viability Assay in HepG2 cells - 40 hour (AID 1224870); also: nearly all actives have a fitted effect of over 50% in size
# Outline: (§4)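 HepG2 cells mixed with RealTime-Glo MT reagents (NanoLuc plus cell-permeant prosubstrate) were seeded at 600 cells/well, incubated 5 h at 37 C/5% CO2, then pinned with compounds in DMSO; nonlytic luminescence tracked viability during 40 h treatment.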
# [8] = A CellTox Green Cytotoxicity Assay to monitor cytotoxicity in HEK293 cells - 40 hour (AID 1224871); also: nearly all actives have a fitted effect of over 45% in size
# Outline: as §3
# [9] = qHTS RealTime-Glo MT Cell Viability Assay in HEK293 cells - 16 hour (AID 1224872)
# Outline: as §2
# [10] = qHTS RealTime-Glo MT Cell Viability Assay in HepG2 cells - 8 hour (AID 1224873); also: nearly all actives have a fitted effect of over 55% in size
# Outline: as §4
# [11] = qHTS RealTime-Glo MT Cell Viability Assay in HEK293 cells - 40 hour (AID 1224874); conditions: RealTime-Glo luminescence; max response: stronger effect = lower value; also: nearly all actives have a fitted effect of over 50% in size
# Outline: (§5)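 HEK293 + NanoLuc + prosubstrate, 600 cells/well; 5 h, 37 C/5% CO2; compound 23 nL in DMSO by pintool; 37 C; luminescence read at 0, 8, 16, 24, 32 and 40 h time points.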
# [12] = A CellTox Green Cytotoxicity Assay to monitor cytotoxicity in HEK293 cells - 24 hour (AID 1224875); also: nearly all actives have a fitted effect of over 45% in size
# Outline: as §3
# [13] = A CellTox Green Cytotoxicity Assay to monitor cytotoxicity in HepG2 cells - 16 hour (AID 1224876); also: nearly all actives have a fitted effect of over 45% in size
# Outline: (§6)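 Measurements at 0, 8, 16, 24, 32 and 40 h of treatment captured CellTox Green fluorescence in HepG2 cells that had been co-plated with reagent and preincubated 5 h at 37 C/5% CO2.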
# [14] = qHTS RealTime-Glo MT Cell Viability Assay in HepG2 cells - 32 hour (AID 1224877); also: nearly all actives have a fitted effect of over 55% in size
# Outline: as §1
# [15] = A CellTox Green Cytotoxicity Assay to monitor cytotoxicity in HepG2 cells - 24 hour (AID 1224878); also: nearly all actives have a fitted effect of over 45% in size
# Outline: as §6
# [16] = A CellTox Green Cytotoxicity Assay to monitor cytotoxicity in HepG2 cells - 40 hour (AID 1224879); also: nearly all actives have a fitted effect of over 40% in size
# Outline: as §6
# [17] = qHTS RealTime-Glo MT Cell Viability Assay in HEK293 cells - 0 hour (AID 1224880)
# Outline: as §5
# [18] = A CellTox Green Cytotoxicity Assay to monitor cytotoxicity in HEK293 cells - 32 hour (AID 1224881); also: nearly all actives have a fitted effect of over 40% in size
# Outline: as §3
# [19] = A CellTox Green Cytotoxicity Assay to monitor cytotoxicity in HepG2 cells - 0 hour (AID 1224882); also: nearly all actives have a fitted effect of over 35% in size
# Outline: as §6
# [20] = A CellTox Green Cytotoxicity Assay to monitor cytotoxicity in HepG2 cells - 32 hour (AID 1224883); also: nearly all actives have a fitted effect of over 50% in size
# Outline: as §6
smiles,measurement,setting,value
Clc1cccc(Cl)c1Cl,Potency,[1],inactive
same,Potency,[2],inactive
same,"activity change, positive = activation",[3]; at 92.4 µM (top of the series),0.683% (inactive)
same,outcome,[4],inactive
same,Potency,[5],inactive
same,Potency,[6],inactive
same,outcome,[7],inactive
same,Potency,[8],inactive
same,outcome,[9],inactive
same,outcome,[10],inactive
same,max response,[11],14.5% (inactive)
same,Potency,[12],inactive
same,Potency,[13],inactive
same,outcome,[14],inactive
same,Potency,[15],inactive
same,Potency,[16],inactive
same,outcome,[17],inactive
same,Potency,[18],inactive
same,Potency,[19],inactive
same,Potency,[20],inactive
CCC12COCN1COC2,Potency,[1],inactive
same,outcome,[4],inactive
same,Potency,[5],inactive
same,Potency,[6],inactive
same,outcome,[7],inactive
same,Potency,[8],inactive
same,outcome,[9],inactive
same,outcome,[10],inactive
same,max response,[11],1.37% (inactive) and 3.08% (inactive)
same,Potency,[12],inactive
same,Potency,[13],inactive
same,outcome,[14],inactive
same,Potency,[15],inactive
same,Potency,[16],inactive
same,outcome,[17],inactive
same,Potency,[18],inactive
same,Potency,[19],inactive
CC(NC(C)(C)C)C(=O)c1cccc(Cl)c1 (configuration not stated),Potency,[1],inactive
same,outcome,[4],inactive
same,Potency,[5],inactive
same,Potency,[6],inactive
same,outcome,[7],inactive
same,Potency,[8],inactive
same,outcome,[9],inactive
same,outcome,[10],inactive
same,max response,[11],6.38% (inactive) and -11.6% (inactive)
same,Potency,[12],inactive
same,Potency,[13],inactive
same,outcome,[14],inactive
same,Potency,[15],inactive
same,Potency,[16],inactive
same,outcome,[17],inactive
same,Potency,[18],inactive
same,Potency,[19],inactive
CC(C)(C)OOC(C)(C)C,Potency,[1],inactive
same,Potency,[2],inactive
same,"activity change, positive = activation",[3]; at 42.5 µM (top of the series),6.85% (inactive)
same,"activity change, positive = activation",[3]; at 92.4 µM (top of the series),-1.09% (inactive)
same,outcome,[4],inactive
same,Potency,[5],inactive
same,Potency,[6],inactive
same,outcome,[7],inactive
same,Potency,[8],inactive
same,outcome,[9],inactive
same,outcome,[10],inactive
same,max response,[11],1.79% (inactive) and 12.3% (inactive)
same,Potency,[12],inactive
same,Potency,[13],inactive
same,outcome,[14],inactive
same,Potency,[15],inactive
same,Potency,[16],inactive
same,outcome,[17],inactive
same,Potency,[18],inactive
same,Potency,[19],inactive
same,Potency,[20],inactive
COC(=O)NS(=O)(=O)c1ccc(N)cc1,Potency,[1],inactive
same,Potency,[2],inactive
same,"activity change, positive = activation",[3]; at 92.4 µM (top of the series),6.12% (inactive) and 0.416% (inactive)
same,outcome,[4],inactive
same,Potency,[5],inactive
same,Potency,[6],inactive
same,outcome,[7],inactive
same,Potency,[8],inactive
same,outcome,[9],inactive
same,outcome,[10],inactive
same,max response,[11],15.7% (inactive) and 20.4% (inactive)
same,Potency,[12],inactive
same,Potency,[13],inactive
same,outcome,[14],inactive
same,Potency,[15],inactive
same,Potency,[16],inactive
same,outcome,[17],inactive
same,Potency,[18],inactive
same,Potency,[19],inactive
O=C(NC(=O)c1c(F)cccc1F)Nc1cc(Cl)c(OC(F)(F)C(F)C(F)(F)F)cc1Cl (configuration not stated),Potency,[1],inactive
same,"activity change, positive = activation",[3]; at 42.5 µM (top of the series),-26% (inactive)
same,"activity change, positive = activation",[3]; at 92.4 µM (top of the series),-26.5% (inactive)
same,outcome,[4],inactive
same,Potency,[5],12.3 µM (active) and inactive
same,Potency,[6],inactive
same,outcome,[7],inactive
same,Potency,[8],inactive
same,outcome,[9],inactive
same,outcome,[10],inactive
same,max response,[11],-33.5% (inactive)
same,Potency,[12],inactive
same,Potency,[13],inactive
same,outcome,[14],inactive
same,Potency,[15],inactive
same,Potency,[16],inactive
same,outcome,[17],inactive
same,Potency,[18],inactive
same,Potency,[19],inactive
same,Potency,[20],inactive
CN(N=O)c1ccccc1,Potency,[1],inactive
same,Potency,[2],inactive
same,"activity change, positive = activation",[3]; at 92.4 µM (top of the series),0% (inactive) and 7.25% (inactive)
same,outcome,[4],inactive
same,Potency,[5],inactive
same,Potency,[6],inactive
same,outcome,[7],inactive
same,Potency,[8],inactive
same,outcome,[9],inactive
same,outcome,[10],inactive
same,max response,[11],9.26% (inactive) and 4.33% (inactive)
same,Potency,[12],inactive
same,Potency,[13],inactive
same,outcome,[14],inactive
same,Potency,[15],inactive
same,Potency,[16],inactive
same,outcome,[17],inactive
same,Potency,[18],inactive
same,Potency,[19],inactive
same,Potency,[20],inactive
CN(C)CCO,Potency,[1],inactive
same,Potency,[2],inactive
same,"activity change, positive = activation",[3]; at 92.4 µM (top of the series),0.0173% (inactive) and 5.21% (inactive)
same,outcome,[4],inactive
same,Potency,[5],inactive
same,Potency,[6],inactive
same,outcome,[7],inactive
same,Potency,[8],inactive
same,outcome,[9],inactive
same,outcome,[10],inactive
same,max response,[11],-6.53% (inactive) and -6.4% (inactive)
same,Potency,[12],inactive
same,Potency,[13],inactive
same,outcome,[14],inactive
same,Potency,[15],inactive
same,Potency,[16],inactive
same,outcome,[17],inactive
same,Potency,[18],inactive
same,Potency,[19],inactive
same,Potency,[20],inactive
CC(Oc1ccc(Cl)cc1Cl)C(=O)O (configuration not stated),Potency,[1],inactive
same,outcome,[4],inactive
same,Potency,[5],inactive
same,Potency,[6],inactive
same,outcome,[7],inactive
same,Potency,[8],inactive
same,outcome,[9],inactive
same,outcome,[10],inactive
same,max response,[11],-2.47% (inactive)
same,Potency,[12],inactive
same,Potency,[13],inactive
same,outcome,[14],inactive
same,Potency,[15],inactive
same,Potency,[16],inactive
same,outcome,[17],inactive
same,Potency,[18],inactive
same,Potency,[19],inactive
[N-]=[N+]=[N-],Potency,[1],inactive
same,outcome,[4],inactive
same,Potency,[5],inactive
same,Potency,[6],inactive
same,outcome,[7],inactive
same,Potency,[8],inactive
same,outcome,[9],inactive
same,outcome,[10],inactive
same,max response,[11],-10.7% (inactive) and 2.12% (inactive)
same,Potency,[12],inactive
same,Potency,[13],inactive
same,outcome,[14],inactive
same,Potency,[15],inactive
same,Potency,[16],inactive
same,outcome,[17],inactive
same,Potency,[18],inactive
same,Potency,[19],inactive
CC(=O)C=C(C)C,Potency,[1],inactive
same,Potency,[2],inactive
same,"activity change, positive = activation",[3]; at 92.4 µM (top of the series),0.13% (inactive) and 3.17% (inactive)
same,outcome,[4],inactive
same,Potency,[5],inactive
same,Potency,[6],inactive
same,outcome,[7],inactive
same,Potency,[8],inactive
same,outcome,[9],inactive
same,outcome,[10],inactive
same,max response,[11],1.7% (inactive) and 8.25% (inactive)
same,Potency,[12],inactive
same,Potency,[13],inactive
same,outcome,[14],inactive
same,Potency,[15],inactive
same,Potency,[16],inactive
same,outcome,[17],inactive
same,Potency,[18],inactive
same,Potency,[19],inactive
same,Potency,[20],inactive
Cc1cccc([N+](=O)[O-])c1,Potency,[1],inactive
same,Potency,[2],inactive
same,"activity change, positive = activation",[3]; at 92.4 µM (top of the series),5.45% (inactive) and 0.517% (inactive)
same,outcome,[4],inactive
same,Potency,[5],inactive
same,Potency,[6],inactive
same,outcome,[7],inactive
same,Potency,[8],inactive
same,outcome,[9],inactive
same,outcome,[10],inactive
same,max response,[11],1.89% (inactive) and 2.13% (inactive)
same,Potency,[12],inactive
same,Potency,[13],inactive
same,outcome,[14],inactive
same,Potency,[15],inactive
same,Potency,[16],inactive
same,outcome,[17],inactive
same,Potency,[18],inactive
same,Potency,[19],inactive
